Data published in PubChem BioAssay (Tox21).
Inconclusive results are not listed. Activity calls are given as the source filed them. Unless noted, calls come from the whole dose curve.

Tests used:
[1] = Nuclear factor erythroid 2-related factor 2/antioxidant responsive element (Nrf2/ARE) small molecule agonists: luciferase reporter gene qHTS assay in human keratinocytes (AID 1919969); note: nearly all actives have a fitted effect of over 35% in size; note: potency is the fitted concentration of half-maximal effect
[2] = target: KiSS-1 receptor (Homo sapiens) (UniProt Q969F8); experiment: Human kisspeptin (KISS1R) small molecule agonists, calcium flux assay in KISS1R-HEK293 cells (AID 1920064; active = well fitted activation curve with a large enough effect in the repeat runs)
KiSS-1 receptor (Homo sapiens), sequence (Q969F8 whole entry, looked up): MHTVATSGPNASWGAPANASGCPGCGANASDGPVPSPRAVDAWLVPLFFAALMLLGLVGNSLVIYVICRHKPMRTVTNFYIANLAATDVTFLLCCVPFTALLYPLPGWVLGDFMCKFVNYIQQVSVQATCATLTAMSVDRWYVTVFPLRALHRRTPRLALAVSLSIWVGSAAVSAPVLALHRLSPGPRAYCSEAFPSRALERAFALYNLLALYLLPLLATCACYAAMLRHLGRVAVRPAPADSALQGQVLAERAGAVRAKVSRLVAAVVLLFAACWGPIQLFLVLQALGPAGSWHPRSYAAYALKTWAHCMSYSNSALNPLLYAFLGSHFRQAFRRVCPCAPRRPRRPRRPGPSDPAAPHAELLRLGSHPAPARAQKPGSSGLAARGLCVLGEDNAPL
In short: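 HEK293 cells stably expressing human KISS1R were plated 18 h at 37 °C, loaded with calcium dye for 1 h at 37 °C, then given compound by pin tool. Fluorescence (Ex/Em 480/540) was read kinetically for 3 min.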

[3] = G protein-coupled receptor (GPCR) small molecule agonists, calcium flux assay: HEK293 wild type cell line counter screen (AID 1920065)
In short: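 Cells were plated and cultured 18 h at 37 C/5% CO2, then loaded with calcium dye for 1 h at 37 C. Compounds in DMSO were pin-transferred in agonist mode, and fluorescence (Ex/Em 480/540) was read kinetically for 3 min at 1 s intervals.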

[4] = p53 small molecule agonists, cell-based qHTS assay with human liver microsomes (AID 1963577)
In short: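 p53RE-bla cells, 4,000/well, compound added after 5 h, with human liver microsomes 0.5 mg/mL and NADPH 0.5 mg/mL final; 16 h at 37 C, then LiveBLAzer 2 h RT, fluorescence.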

[5] = p53 small molecule agonists, cell-based qHTS assay with rat liver microsomes (AID 1963578)
In short: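 p53RE-bla cells, 4,000/well, pre-incubated 5 h, then given compounds plus rat liver microsomes (0.5 mg/mL final) and NADPH (0.5 mg/mL final). Incubation 16 h at 37 C; beta-lactamase reporter read by LiveBLAzer fluorescence after 2 h at room temperature.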

[6] = p53 small molecule agonists, cell-based qHTS assay with rat liver microsomes: qHTS cell viability counter screen (AID 1963580); note: nearly all actives have a fitted effect of over 45% in size; note: potency is the fitted concentration of half-maximal effect
In short: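 In HCT-116 cells carrying a p53 response element-bla reporter, compounds were metabolically activated in situ by rat liver microsomes with NADPH over 16 h. Cell ATP content then served as the cytotoxicity measure.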

[7] = p53 small molecule agonists, cell-based qHTS assay: qHTS cell viability counter screen (AID 1963581); note: nearly all actives have a fitted effect of over 45% in size; note: potency is the fitted concentration of half-maximal effect
In short: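 p53RE-bla HCT-116 cells were exposed to compounds for 16 h at 37 C; after the beta-lactamase FRET read in the same wells, CellTiter-Glo was added and luminescence (intracellular ATP) read after 30 min at room temperature.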

[8] = target: Muscarinic acetylcholine receptor M1 (Homo sapiens) (UniProt P11229); experiment: Cholinergic receptor muscarinic 1 (CHRM1) small molecule antagonists, cell-based qHTS assay (AID 1963588); note: nearly all actives have a fitted effect of over 40% in size
Muscarinic acetylcholine receptor M1 (Homo sapiens), sequence (P11229 whole entry, looked up): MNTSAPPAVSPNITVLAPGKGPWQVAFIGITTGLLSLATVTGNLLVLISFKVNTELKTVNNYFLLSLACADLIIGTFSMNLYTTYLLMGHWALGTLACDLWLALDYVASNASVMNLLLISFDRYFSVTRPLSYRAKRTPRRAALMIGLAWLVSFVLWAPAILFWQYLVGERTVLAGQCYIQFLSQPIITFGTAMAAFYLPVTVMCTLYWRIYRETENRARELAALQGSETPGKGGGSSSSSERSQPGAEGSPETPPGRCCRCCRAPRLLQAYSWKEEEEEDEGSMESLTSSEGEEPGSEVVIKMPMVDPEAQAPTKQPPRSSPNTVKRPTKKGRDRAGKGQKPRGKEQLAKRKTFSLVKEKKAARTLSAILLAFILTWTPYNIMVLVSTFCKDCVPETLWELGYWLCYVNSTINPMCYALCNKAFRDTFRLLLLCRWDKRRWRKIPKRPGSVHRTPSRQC
In short: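 CHRM1-CHO calcium-flux assay, antagonist mode. Cells were seeded 18 h, dye-loaded 1 h at 37 C and given compound for 5 min at RT, then acetylcholine was added at 50nM. FDSS fluorescence was read 3 min; 15 concentrations, three runs.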

[9] = target: Muscarinic acetylcholine receptor M1 (Homo sapiens) (UniProt P11229); experiment: Cholinergic receptor muscarinic 1 (CHRM1) small molecule agonists, cell-based qHTS assay (AID 1963589); note: nearly all actives have a fitted effect of over 35% in size
In short: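 CHO cells stably expressing human CHRM1, seeded 18 h at 37 C/5% CO2, dye-loaded 1 h at 37 C, then given compound in agonist mode; intracellular calcium fluorescence read kinetically at 1 s intervals. Fifteen concentrations, three independent runs.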

[10] = target: D(2) dopamine receptor (Homo sapiens) (UniProt P14416); experiment: Dopamine D2 receptor (DRD2) small molecule antagonists, cell-based qHTS assay (AID 1963595; active = well fitted inhibition curve with a large enough effect in the signal ratio in the repeat runs, with a control signal flat; the % refers to the signal ratio; note: potency is the fitted concentration of half-maximal effect)
D(2) dopamine receptor (Homo sapiens), sequence (P14416 whole entry, looked up): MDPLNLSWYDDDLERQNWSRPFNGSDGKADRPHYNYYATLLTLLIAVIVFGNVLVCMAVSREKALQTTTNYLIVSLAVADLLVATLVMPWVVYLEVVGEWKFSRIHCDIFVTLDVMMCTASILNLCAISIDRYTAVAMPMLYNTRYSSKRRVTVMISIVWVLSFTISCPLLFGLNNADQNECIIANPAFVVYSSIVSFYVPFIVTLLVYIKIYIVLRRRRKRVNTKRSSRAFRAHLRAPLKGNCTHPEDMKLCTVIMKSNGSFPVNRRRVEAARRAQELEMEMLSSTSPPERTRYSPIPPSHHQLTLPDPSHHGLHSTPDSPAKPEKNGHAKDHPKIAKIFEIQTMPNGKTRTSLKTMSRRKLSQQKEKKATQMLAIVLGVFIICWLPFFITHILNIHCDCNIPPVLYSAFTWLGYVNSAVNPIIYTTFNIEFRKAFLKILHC
In short: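 In this cell-based antagonist screen, compounds act for 10 min at room temperature before a 30 min challenge with 12 nM quinpirole and 200 nM NKH477. cAMP is quantified by HTRF competition in DRD2-HEK293 cells containing 0.1 mM Ro20-1724.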

[11] = p53 small molecule agonists, cell-based qHTS assay with human liver microsomes: qHTS cell viability counter screen (AID 1963579); note: nearly all actives have a fitted effect of over 45% in size
In short: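 p53RE-bla cells, 4,000/well, dosed 5 hours after plating, with human liver microsomes (0.5 mg/mL final) plus NADPH (0.5 mg/mL final), 16 hours at 37 C. Viability read as CellTiter-Glo luminescence after 30 min at room temperature.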

[12] = target: 5-hydroxytryptamine receptor 2A (Homo sapiens) (UniProt P28223); experiment: 5-hydroxytryptamine receptor 2A (HTR2A) small molecule antagonists, cell-based qHTS assay (AID 1963586); note: nearly all actives have a fitted effect of over 45% in size; note: potency is the fitted concentration of half-maximal effect
5-hydroxytryptamine receptor 2A (Homo sapiens), sequence (P28223 whole entry, looked up): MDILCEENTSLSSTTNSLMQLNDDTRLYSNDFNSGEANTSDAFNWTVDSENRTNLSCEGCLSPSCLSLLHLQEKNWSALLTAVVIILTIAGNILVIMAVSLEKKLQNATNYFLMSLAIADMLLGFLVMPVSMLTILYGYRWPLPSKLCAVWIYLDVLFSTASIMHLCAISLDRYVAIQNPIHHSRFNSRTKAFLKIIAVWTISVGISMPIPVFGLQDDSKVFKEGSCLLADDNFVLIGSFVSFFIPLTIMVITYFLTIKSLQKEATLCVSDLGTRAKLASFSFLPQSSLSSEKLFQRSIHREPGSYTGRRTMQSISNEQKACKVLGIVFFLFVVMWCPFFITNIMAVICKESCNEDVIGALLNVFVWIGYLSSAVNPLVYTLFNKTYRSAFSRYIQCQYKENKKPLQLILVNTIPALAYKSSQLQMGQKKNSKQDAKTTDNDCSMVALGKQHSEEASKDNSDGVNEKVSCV
In short: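 Antagonist-mode intracellular calcium assay: DOI (4 nM) added after 5 min compound pre-incubation at room temperature to dye-loaded HTR2A-CHO cells. Fluorescence followed for 3 min, sampled every second.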

[13] = target: Beta-2 adrenergic receptor (Homo sapiens) (UniProt P07550); experiment: Adrenergic beta2 receptor (ADRB2) small molecule antagonists, cell-based qHTS assay (AID 1963592); note: series mostly up to about 92 µM; nearly all actives have a fitted effect of over 50% in size
Beta-2 adrenergic receptor (Homo sapiens), sequence (P07550 whole entry, looked up): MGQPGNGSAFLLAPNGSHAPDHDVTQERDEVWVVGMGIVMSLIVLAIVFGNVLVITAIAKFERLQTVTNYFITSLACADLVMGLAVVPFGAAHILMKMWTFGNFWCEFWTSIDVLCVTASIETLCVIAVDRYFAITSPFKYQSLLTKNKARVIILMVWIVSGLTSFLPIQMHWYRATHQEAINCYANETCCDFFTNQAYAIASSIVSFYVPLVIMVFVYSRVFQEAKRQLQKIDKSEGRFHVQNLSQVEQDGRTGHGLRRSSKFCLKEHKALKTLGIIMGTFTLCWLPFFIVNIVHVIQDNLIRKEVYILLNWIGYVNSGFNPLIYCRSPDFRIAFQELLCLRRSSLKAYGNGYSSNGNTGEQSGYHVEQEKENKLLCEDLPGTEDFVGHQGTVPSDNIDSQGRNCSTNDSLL
In short: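 Cells (CHO, stable ADRB2 overexpression) incubated 18-20hr at 37C; compounds added from DMSO; agonist mix (1nM isoproterenol, 100uM IBMX, 25uM Ro-20-1724) added; 0.5hr RT; d2-cAMP and anti-cAMP-cryptate added; 1hr RT; 665/615 nm read.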

[14] = target: D(2) dopamine receptor (Homo sapiens) (UniProt P14416); experiment: Dopamine D2 receptor (DRD2) small molecule agonists, cell-based qHTS assay (AID 1963594); note: nearly all actives have a fitted effect of over 35% in size
In short: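 HEK293 cells stably expressing DRD2 were cultured 24 h at 37 C, then given Ro20-1724 (0.1 mM final) and compounds for 10 min at room temperature. NKH477 (200nM) was then added for 30 min. cAMP was read by HTRF.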

[15] = target: Gonadotropin-releasing hormone receptor (Homo sapiens) (UniProt P30968); experiment: Human gonadotropin-releasing hormone receptor (GnRHR) small molecule agonists, calcium flux assay in GnRHR-HEK293 cells (AID 1920063); note: nearly all actives have a fitted effect of over 35% in size
Gonadotropin-releasing hormone receptor (Homo sapiens), sequence (P30968 whole entry, looked up): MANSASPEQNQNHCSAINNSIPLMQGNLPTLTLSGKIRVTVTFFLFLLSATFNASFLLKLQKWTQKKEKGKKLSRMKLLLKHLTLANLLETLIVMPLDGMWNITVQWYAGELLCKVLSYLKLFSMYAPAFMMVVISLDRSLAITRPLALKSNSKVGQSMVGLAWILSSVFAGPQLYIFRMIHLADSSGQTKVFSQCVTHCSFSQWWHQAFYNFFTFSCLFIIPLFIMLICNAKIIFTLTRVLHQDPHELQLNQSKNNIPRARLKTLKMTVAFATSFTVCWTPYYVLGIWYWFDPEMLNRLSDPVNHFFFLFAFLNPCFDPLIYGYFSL
In short: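 HEK293 cells stably expressing human GnRHR were plated 18 h at 37 °C, loaded with calcium dye 1 h at 37 °C, then given compound in agonist mode; fluorescence (Ex/Em 480/540) read kinetically for 3 min at 1 s intervals.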

[16] = p53 small molecule agonists, cell-based qHTS assay (AID 1963582; active = well fitted activation curve with a large enough effect in the signal ratio in the repeat runs, not every such curve was filed as active; the % refers to the signal ratio)
In short: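 p53RE-bla beta-lactamase reporter cells rested 5 h at 37 C/5% CO2, then received compounds in DMSO by pin transfer and were incubated 16 h at 37 C. LiveBLAzer B/G FRET substrate was loaded for 2 h at room temperature before fluorescence reading.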

[17] = target: 5-hydroxytryptamine receptor 2A (Homo sapiens) (UniProt P28223); experiment: 5-hydroxytryptamine receptor 2A (HTR2A) small molecule agonists, cell-based qHTS assay (AID 1963587); note: nearly all actives have a fitted effect of over 30% in size; note: potency is the fitted concentration of half-maximal effect
In short: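 HTR2A-CHO cells, plated 18 h at 37 C/5% CO2, dye-loaded 1 h at 37 C; compounds in DMSO added by pin tool (agonist mode). Intracellular calcium flux read as kinetic fluorescence on FDSS over 2 min at 1 s intervals.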

[18] = cAMP Responsive Elements (CRE) small molecule antagonists, cell-based qHTS assay (AID 1963591; active = well fitted inhibition curve with a large enough effect in the signal ratio in the repeat runs, not every such curve was filed as active; the % refers to the signal ratio)
In short: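 CRE-bla HEK293T cells were plated 18 h at 37 °C/5% CO2, pinned with compound in DMSO, then stimulated with NKH477 at 0.25 uM final for 3 h. LiveBLAzer B/G FRET substrate was added and plates incubated 2 h at room temperature.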

[19] = cAMP Responsive Elements (CRE) small molecule agonists, cell-based qHTS assay (AID 1963590)
In short: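 CRE-bla HEK 293T cells in DMEM with 10% dialyzed FBS, NEAA, pyruvate and 25 mM HEPES were plated 18 h at 37 C/5% CO2, then exposed to compounds in DMSO for 3 h before LiveBLAzer B/G FRET substrate addition.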

[20] = target: Beta-2 adrenergic receptor (Homo sapiens) (UniProt P07550); experiment: Adrenergic beta2 receptor (ADRB2) small molecule agonists, cell-based qHTS assay (AID 1963593);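 note: CHO cells stably overexpressing human ADRB2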
In short: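 CHO cells stably over-expressing ADRB2 were plated overnight at 37C, then dosed with compounds plus a stimulation mix containing 100uM IBMX and 25uM Ro-20-1724 for 0.5hr at room temperature. cAMP was measured by HTRF competition, 1hr.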
% is set by controls: 0 for no effect and ±100 for the full control effect.

CCC[CH2][Sn]([CH2]CCC)([CH2]CCC)[O][Sn]([CH2]CCC)([CH2]CCC)[CH2]CCC
active: Potency [1] 0.533 µM | Potency [6] 1 µM | Potency [7] 0.893 µM | Potency [10] 2.12 µM
inactive: activation [2] 9.21% [at 6.97 µM] | activation [3] 2.41% [at 5.23 µM] | activation [4] -15.1% [at 5.99 µM] | activation [5] -3.45% [at 5.99 µM] | activity, negative = inhibition [8] 0.927% [at 5.58 µM] | activation [9] 7.77% [at 6.97 µM]

Cc1cc(SCc2sc(-c3ccc(C(F)(F)F)c(F)c3)nc2C)ccc1OCC(=O)O
active: Potency [1] 61.1 µM | Potency [12] 42.1 µM
inactive: Potency [2] | Potency [3] | Potency [4] | Potency [5] | Potency [11] | Potency [7] | Potency [9] | Potency [13] | Potency [14] | Potency [10]

S=C=NCCc1ccccc1
active: Potency [1] 43.4 µM
inactive: Potency [15] | Potency [3] | Potency [4] | Potency [5] | Potency [11] | Potency [6] | Potency [7] | Potency [16] | Potency [17] | Potency [8] | Potency [9] | Potency [18] | Potency [13] | Potency [10]

O=C1C(I)=CC(=C(c2cc(I)c(O)c(I)c2)c2ccccc2C(=O)O)C=C1I
inactive: Potency [1] | Potency [15] | Potency [3] | Potency [6] | Potency [12] | Potency [17] | Potency [8] | Potency [9] | Potency [18] | Potency [13] | Potency [14] | Potency [10]

ClCCCCl
inactive: Potency [1] | Potency [15] | Potency [3] | Potency [4] | Potency [5] | Potency [11] | Potency [6] | Potency [12] | Potency [17] | Potency [9] | Potency [19] | Potency [18] | Potency [13] | Potency [10]

CC(C)(O)c1cnn2c(-c3ccc(F)c(-c4c(F)cccc4C#N)c3)cnc2n1
inactive: Potency [1] | Potency [2] | Potency [3] | Potency [11] | Potency [6] | Potency [7] | Potency [12] | Potency [8] | Potency [9] | Potency [13] | Potency [20] | Potency [10]
active: Potency [17] 54.9 µM

CCC[N+](CCC)(CCC)CCC
inactive: Potency [1] | Potency [2] | Potency [3] | Potency [4] | Potency [5] | Potency [11] | Potency [7] | Potency [16] | Potency [12] | Potency [17] | Potency [8] | Potency [9] | Potency [19] | Potency [18] | Potency [13] | Potency [20] | Potency [14] | Potency [10]

O=S1(=O)OCC2C(CO1)C1(Cl)C(Cl)=C(Cl)C2(Cl)C1(Cl)Cl (configuration not stated)
active: Potency [1] 24.3 µM
inactive: Potency [2] | Potency [3] | Potency [5] | Potency [11] | Potency [6] | Potency [7] | Potency [12] | Potency [17] | Potency [8] | Potency [9] | Potency [13] | Potency [20] | Potency [14] | Potency [10]

CN(N=O)c1ccc([N+](=O)[O-])cc1
inactive: Potency [1] | Potency [15] | Potency [2] | Potency [11] | Potency [6] | Potency [7] | Potency [12] | Potency [8] | Potency [9] | Potency [18] | Potency [13] | Potency [14] | Potency [10]

CC(C)(C)NCC(O)c1cc(Cl)c(N)c(Cl)c1 (configuration not stated)
inactive: Potency [1] | Potency [2] | Potency [3] | Potency [4] | Potency [5] | Potency [11] | Potency [6] | Potency [16] | Potency [18]
active: Potency [10] 0.0021 µM
